The list is not random: actives were taken first. Their share in the collection is about 4.3%.
Giardia kill = kills Giardia lamblia | Giardia lamblia trophozoite viability | 0.15% of 340,000 active | activity change, % at 7.66 µM, hits read low; in the data active means activity change below about -80%; inconclusive means between about -30% and that limit;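 further: parasites exposed to compound for two days anaerobically before the ATP read; on the % scale 0 is the no-effect control and ±100 the full control effect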
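Compounds were tested on trophozoites seeded at 100 cells/well and held 48 hrs at 37 deg C anaerobically. An ATP-based luminescent kit measured the remaining live cells.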
uPA surface inh = cell surface uPA generation inhibition | cell surface uPA generation assay, qHTS | Potency, µM (titrated, usually from 38.3 µM), inactives show at the top dose activity change, negative = inhibition, most hits filed as inhibitors | 0.31% of 330,000 active | AID 540303; active means well fitted inhibition curve with a large enough effect; inconclusive means small, poorly fitted or top-dose-only effect; inactive means no such curve, though single readings can be large or run the other way; tested in mouse RAW 264.7 cells; further: potency means the concentration at half of the fitted maximal effect; on the % scale 0 is the no-effect control and ±100 the full control effect; nearly all actives have a fitted effect of over 55% in size
MCF10A rereplic = DNA re-replication induction in MCF 10a cells | Potency, µM (highest dose often 46.1 µM), without a hit: top-dose activity, positive = re-replication, hits mostly activators | MCF 10A DNA re-replication, Hoechst nuclear intensity, 48 h | 2.9% of 350,000 active; further: potency means the concentration at half of the fitted maximal effect; % of control where 0% means no effect; nearly all actives have a fitted effect of over 50% in size
SW480 rereplic = DNA re-replication induction in SW480 cells | SW480 DNA re-replication, Hoechst DNA content imaging, 48 h | Potency, µM (top dose mostly 46.1 µM), inactives show at the top dose re-replication activation, actives largely listed as activators | 1.8% of 340,000 active | AID 624297; further: potency means the concentration at half of the fitted maximal effect; % of control where 0% means no effect; nearly all actives have a fitted effect of over 55% in size
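Cells (250 per well) received 23 nL compound or DMSO by pin tool and were kept 48 hr at 37 C, 5% CO2. Nuclei were then stained with Hoechst for 40 min and scanned for DNA content.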
An asterisk follows results filed as active; ? = inconclusive; . = no result given; [ ] = dose if it differs, or a comment. Unless noted, the call rests on the fitted dose curve; in most records, active means well fitted activation curve with a large enough effect; inconclusive means small, poorly fitted or top-dose-only effect; inactive means no such curve, though single readings can be large or run the other way.

SMILES	Giardia kill	uPA surface inh	MCF10A rereplic	SW480 rereplic
Cc1ccc2c(Br)cc(Br)c(O)c2n1	.	.	19µM*	-2%
O=C(c1ccccc1)N1CCCCC(Cl)C1=O (stereo unspecified)	-21	1%	-1%	-49%
O=C(CN1CCN(S(=O)(=O)c2cccc(Br)c2)CC1)N1CCCCC1	5	12%	-1%	-6%
CCOC(=O)c1c(-c2ccc(C)cc2)csc1NC(=O)C1CCCO1 (stereo unspecified)	9	-3%	13µM*	2%
COc1cc2c(cc1C1C(C#N)=C(N)OC3=C1C(=O)CC(C)(C)C3)OCO2 (stereo unspecified)	-22	-8%	7%	4%
Cc1cccc(NC(=S)N(CCN(C)C)Cc2cc3cccc(C)c3[nH]c2=O)c1	-18	-5%	3%	?
CCOC(=O)N1CCN(C(=O)c2cn(CC)c3ccc(S(=O)(=O)N4CC(C)CC(C)C4)cc3c2=O)CC1 (stereo unspecified)	-11	-10%	2.3µM*	-33%
Cc1cc(=O)oc2cc(OCC(=O)N3CCOCC3)c(Cl)cc12	21	-2%	-6%	3%
COc1ccc(CN2C(=O)C(C)Nc3ncnc(N4CCN(c5ccccc5)CC4)c32)cc1 (stereo unspecified)	-26	0%	8%	15%
CCOC(=O)C1=C(C)Nc2sc(C(=O)c3ccc(OC)cc3)c(N)c2C1c1ccc(C(=O)OC)cc1 (stereo unspecified)	10	1%	12µM*	13µM*
COC(=O)C1CCN(C(=O)C2CC(=O)N(c3ccc(C)c(Cl)c3)C2)CC1 (stereo unspecified)	-3	4%	-3%	4%
N#C/C(=C(/O)c1ccc(Br)s1)c1nc2ccccc2[nH]1	-9	3.5µM*	2.9µM*	7.3µM*
CC(C)[C@H]1COCCS(=O)(=O)N1Cc1ccccc1-c1cccc(Cl)c1	-4	-5%	7%	0%
CC12CCC(C(=NO)C1=O)C2(C)C (stereo unspecified)	12	5%	-2%	-3%
CN(c1ccccc1)S(=O)(=O)c1ccc(NC(=O)c2nc(S(C)(=O)=O)ncc2Cl)cc1	-24	?	?	9.2µM*
CN1C(C(=O)Nc2ccccn2)C(=O)c2sc(Cl)cc2S1(=O)=O (stereo unspecified)	.	.	-3%	-10%
CCOc1ccc2c(c1)OC(c1ccc(OC)cc1)(C(F)(F)F)NC2=O (stereo unspecified)	-2	-8%	2.3µM*	5.2µM*
NC(=O)[C@@H]1CSSCCC(=O)N[C@@H](CCCCN=C(N)N)C(=O)NCC(=O)N[C@@H](CC(=O)O)C(=O)N[C@@H](Cc2c[nH]c3ccccc23)C(=O)N2CCC[C@H]2C(=O)N1	.	.	8%	1%
Cc1ccccc1NC(=O)c1sc2nc3c(c(-c4ccco4)c2c1N)CCCC3	3	11%	?	16µM*
CO[C@@H]1[C@@H](OC2OC(C)C(OC3CC(C)(O)C(OC(=O)CC(C)C)C(C)O3)C(N(C)C)C2O)[C@@H](CC=O)C[C@@H](C)C(=O)/C=C\C2O[C@H]2C[C@@H](C)OC(=O)C[C@H]1OC(C)=O (stereo partly specified)	.	.	30µM*	19µM*
Cc1ccc(S(=O)(=O)N2C[C@@H]3[C@H]4CC[C@H](C4)[C@@H]3[C@@H](C)[C@H]2c2ccco2)cc1	4	?	28%	?
CCOc1ccccc1/C=N/Nc1nc2c(N)ncnc2n1[C@H]1O[C@@H](CO)[C@H](O)[C@@H]1O	22	-13%	6%	8.2µM*
Cc1ccc(/C=N/NC(=O)c2nnn(-c3nonc3N)c2CNc2ccccc2)cc1	28	5%	15%	23%
O=c1c2ccccc2c(C=Nc2cccc(O)c2)c(O)n1-c1ccc2c(c1)OCO2	8	-6%	15µM*	?
Cc1ccc(S(=O)(=O)c2c(N)n(CCC(C)C)c3nc4ccccc4nc23)cc1	-7	-7%	?	16µM*
SMILES	Giardia kill	uPA surface inh	MCF10A rereplic	SW480 rereplic
Cc1ccc2nc(NC(=O)CN3CCN(c4ccccn4)CC3)sc2c1	8	1%	?	25%
Cc1ccc(Cn2ccsc2=NC(=O)COC(=O)c2ccc(NC(=O)CC#N)cc2)cc1	4	16%	17%	-44%
Cc1ccc(N(Cc2cc3ccccc3[nH]c2=O)S(=O)(=O)c2ccccc2)cc1	8	-3%	11%	3%
Cn1nc(-c2ccc(F)cc2)nc2c(=O)n(C)c(=O)nc1-2	-89*	.	.	.
Cc1ccc2nc3c(cc(C(=O)NCc4ccccc4)c(=N)n3CCCn3ccnc3)c(=O)n2c1	-2	-2%	8.2µM*	5.2µM*
Cc1ccc(N(C(=O)CNC(=O)c2ccco2)C(C(=O)NC2CCCCC2)c2cccnc2)cc1C (stereo unspecified)	7	0%	-8%	-8%
c1ccc(N(c2ccccc2)c2nc(-n3ccnc3)nc(-n3ccnc3)n2)cc1	-6	10%	20µM*	14%
CC(=O)Nc1ccc(NC(=O)CSc2nnnn2-c2ccc(F)cc2)cc1	17	-7%	-6%	-2%
Cn1cc(C(=O)[C@@H]2CCc3[nH]cnc3C2)c2ccccc21	.	.	12%	0%
CCC(=O)NC(c1cc(Cl)c2cccnc2c1O)C(C)C (stereo unspecified)	3	?	-8%	0.23µM*
CC1=C(c2ccccc2)C(O)(c2ccccc2)C(C)C1=O (stereo unspecified)	0	-8%	21µM*	?
CCOC(=O)c1ccccc1NC(=O)Nc1ccc(OC)c(OC)c1	19	.	0%	7%
CCOc1ccc2cc(C(=O)NCc3ccccc3)c(=N)oc2c1	3	-4%	?	1%
Cc1cc(C(=O)OCC(=O)c2cccc([N+](=O)[O-])c2)c2cccc(C)c2n1	9	7%	-1%	-3%
O=[N+]([O-])c1ccc(O)c2cccnc12	8	2%	7%	0%
O=c1c2cc(N3CCOCC3)ccc2[nH]c(=S)n1CCN1CCCC1	17	.	6%	-5%
c1ccc(-c2sc3ccccc3c2-c2ccc(OCCN3CCCC3)cc2)cc1	-16	-1%	1%	4.6µM*
CCOC(=O)C(=Cc1ccc(OCc2ccc([N+](=O)[O-])cc2)c(OC)c1)C(=O)OCC	-7	-13%	5.8µM*	4.6µM*
Cc1ccc(S(=O)(=O)O/N=C2\CCCc3ccccc32)cc1	-14	-2%	?	-5%[9.22 µM]
COC(=O)c1ccc(COC(=O)c2ccc(N(C)C)cc2)cc1	-10	1%	8.2µM*	?
CCOc1ccc(-c2cc(C(=O)N3CCN(C)CC3)c3ccccc3n2)cc1	?	.	-3%	1%
CCOc1ccc(C(O)(CCC(C)C)C(CN2CCOCC2)c2ccccc2)cc1 (stereo unspecified)	2	4%	?	23µM*
CCOc1ccc(C(=O)Nc2cc(C)ccn2)cc1	-88*	-19%	?	-107%
Cc1cc(F)cc(C)c1Cn1cnc2c(cnn2C(C)(C)C)c1=O	-22	-3%	1%	2%
COc1ccc(NC(=O)CN2C(=O)NC3(CCCC3)C2=O)cc1Cl	11	0%	?	?
SMILES	Giardia kill	uPA surface inh	MCF10A rereplic	SW480 rereplic
C=CCn1c(C)cc(C(=O)CN2NS(=O)(=O)c3ccccc3C2=O)c1C	-15	?	?	?
Cc1ccc(CNC(=O)C2CC(c3ccccc3F)=NO2)cc1 (stereo unspecified)	19	?	3.3µM*	?
O=C(Nc1cccc(C(F)(F)F)c1)c1cccnc1N1CCOCC1	-4	8%	1%	0.73µM*
COc1ccc(CN(C)C(=O)C23CC4CC(CC(C4)C2)C3)c(OC)c1	9	4%	13µM*	?
CC(C)Sc1nsc2nc(=O)c(/C=C3\C=Nc4ccccc43)c(N)n12	17	11%	18µM*	?
O=c1oc2ccccc2c(O)c1Cc1cc(Cl)c2cccnc2c1O	-14	-2%	5.8µM*	?
CCOC(=O)CS(=O)(=O)c1nc(-c2ccc(F)cc2)cc(C(F)(F)F)n1	3	-11%	3.7µM*	21%

High-throughput results (PubChem)
